According to PubChem BioAssay (NCATS):
Records with an inconclusive call do not appear. Active and inactive are the calls of the source. Calls come from the whole dose curve; as a rule, active = well fitted curve in the direction sought with a large enough effect; inconclusive = small, poorly fitted or top-dose-only effect, or another doubt; inactive = no such curve, though single readings can be large; an effect the other way counts as inactive or inconclusive.

Tests used:
[1] = system: MCC-13; assay: qHTS assay to identify novel small-molecules to repurpose for Merkel cell carcinoma treatment (AID 1296009); conditions: MCC and control cell lines, CellTiter-Glo viability, 72 h; series mostly up to 46 µM; note: nearly all actives have a fitted effect of over 60% in size
How it was run: (§1)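 After compound transfer in DMSO, plates were kept 72 hr at 37 degree celsius. Luminescent ATP signal from CellTiter-Glo served as viability measure, normalized against DMSO and no-cell controls.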

[2] = system: MCC-26; assay: as above; conditions: MCC and control cell lines, CellTiter-Glo viability, 72 h; series mostly up to 46 µM
How it was run: as §1

[3] = system: MKL-1; assay: as above; conditions: MCC and control cell lines, CellTiter-Glo viability, 72 h; series mostly up to 46 µM
How it was run: as §1

[4] = system: MKL-2; assay: as above; conditions: MCC and control cell lines, CellTiter-Glo viability, 72 h; series mostly up to 46 µM
How it was run: as §1

[5] = system: UISO; assay: as above; conditions: MCC and control cell lines, CellTiter-Glo viability, 72 h; series mostly up to 46 µM
How it was run: as §1

[6] = system: WaGa; assay: as above; conditions: MCC and control cell lines, CellTiter-Glo viability, 72 h; series mostly up to 46 µM
How it was run: as §1

[7] = system: C33A; assay: Primary qHTS to identify gynecologic anti-cancer compounds using libraries of approved drugs and bioactive compounds (AID 1345084); conditions: Gynecologic cancer cell panel viability, ATPlite luminescence, 48 h; series mostly up to 57.5 µM; note: nearly all actives have a fitted effect of over 55% in size
How it was run: (§2)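 48 h compound exposure at 37 C, 5% CO2; five-point qHTS. ATPlite luminescence readout of cell ATP.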

[8] = system: CAOV3; assay: as above; conditions: Gynecologic cancer cell panel viability, ATPlite luminescence, 48 h; series mostly up to 57.5 µM
How it was run: as §2

[9] = system: CASKI; assay: as above; conditions: Gynecologic cancer cell panel viability, ATPlite luminescence, 48 h; series mostly up to 57.5 µM
How it was run: as §2

[10] = system: Es-2; assay: as above; conditions: Gynecologic cancer cell panel viability, ATPlite luminescence, 48 h; series mostly up to 57.5 µM
How it was run: as §2

[11] = system: HeLa; assay: as above; conditions: Gynecologic cancer cell panel viability, ATPlite luminescence, 48 h; series mostly up to 57.5 µM
How it was run: as §2

[12] = system: Hek293T; assay: as above; conditions: Gynecologic cancer cell panel viability, ATPlite luminescence, 48 h, control line for the selectivity index; series mostly up to 57.5 µM
How it was run: as §2

[13] = system: JEG-3; assay: as above; conditions: Gynecologic cancer cell panel viability, ATPlite luminescence, 48 h; series mostly up to 57.5 µM
How it was run: as §2

[14] = system: OV90; assay: as above; conditions: Gynecologic cancer cell panel viability, ATPlite luminescence, 48 h; series mostly up to 57.5 µM
How it was run: as §2

[15] = system: PA-1; assay: as above; conditions: Gynecologic cancer cell panel viability, ATPlite luminescence, 48 h; series mostly up to 57.5 µM
How it was run: as §2

[16] = system: SKOV3; assay: as above; conditions: Gynecologic cancer cell panel viability, ATPlite luminescence, 48 h; series mostly up to 57.5 µM
How it was run: as §2

[17] = system: Tov-21-G; assay: as above; conditions: Gynecologic cancer cell panel viability, ATPlite luminescence, 48 h; series mostly up to 57.5 µM
How it was run: as §2

[18] = system: Tov112D; assay: as above; conditions: Gynecologic cancer cell panel viability, ATPlite luminescence, 48 h; series mostly up to 57.5 µM
How it was run: as §2

[19] = Drug repurposing screens with cells derived from glioblastoma tumor samples (AID 1345199); conditions: GBM patient neurospheres viability, ATP luminescence, 48 h; note: nearly all actives have a fitted effect of over 40% in size
How it was run: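 Four patient lines of CD133+ GBM neurospheres were screened at several concentrations; hits were retested in those lines plus three slower-growing GBM lines, using 48-hour treatment and ATP-based viability.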

[20] = at 45.9 µM (top of the series), tumour line B
[21] = at 45.9 µM (top of the series), tumour line D
[22] = at 46 µM (top of the series), tumour line A
[23] = at 46.1 µM (top of the series), tumour line C
% is set by controls: 0 for no effect and ±100 for the full control effect.

Oc1cc(O)c2c(c1)O[C@H](c1ccc(O)c(O)c1)[C@H](O)C2
inactive: Potency [1] | Potency [2] | Potency [3] | Potency [4] | Potency [5] | Potency [6] | Potency [7] | Potency [8] | Potency [9] | Potency [10] | Potency [11] | Potency [12] | Potency [13] | Potency [14] | Potency [15] | Potency [16] | Potency [17] | Potency [18] | activity, negative = cell killing [19, 20] -5.02% | activity, negative = cell killing [19, 21] -9.16% | activity, negative = cell killing [19, 22] -28.5% | activity, negative = cell killing [19, 23] -2.43%

Nc1ccc(C(=O)O)cc1
inactive: Potency [1] | Potency [2] | Potency [3] | Potency [4] | Potency [5] | Potency [6] | Potency [7] | Potency [8] | Potency [9] | Potency [10] | Potency [11] | Potency [12] | Potency [13] | Potency [14] | Potency [15] | Potency [16] | Potency [17] | Potency [18] | activity, negative = cell killing [19, 20] -6.59% | activity, negative = cell killing [19, 21] -1.8% | activity, negative = cell killing [19, 22] -31.3% | activity, negative = cell killing [19, 23] -10.3%

NC(CS)C(=O)O (configuration not stated)
inactive: Potency [1] | Potency [2] | Potency [3] | Potency [4] | Potency [5] | Potency [6] | Potency [7] | Potency [8] | Potency [9] | Potency [10] | Potency [11] | Potency [12] | Potency [13] | Potency [14] | Potency [15] | Potency [16] | Potency [17] | Potency [18] | activity, negative = cell killing [19, 20] -9.5% | activity, negative = cell killing [19, 21] -0.348% | activity, negative = cell killing [19, 22] -20.7% | activity, negative = cell killing [19, 23] -17%

CC(C)(Oc1ccc(Cl)cc1)C(=O)O
inactive: Potency [1] | Potency [2] | Potency [3] | Potency [4] | Potency [5] | Potency [6] | Potency [7] | Potency [8] | Potency [9] | Potency [10] | Potency [11] | Potency [12] | Potency [13] | Potency [14] | Potency [15] | Potency [16] | Potency [17] | Potency [18] | activity, negative = cell killing [19, 20] -11.3% | activity, negative = cell killing [19, 21] 2.87% | activity, negative = cell killing [19, 22] -14.8% | activity, negative = cell killing [19, 23] -3.07%

CCCCC(=O)O[C@]1(C(=O)CO)CC[C@H]2[C@@H]3CCC4=CC(=O)CC[C@]4(C)[C@H]3[C@@H](O)C[C@@]21C
inactive: Potency [1] | Potency [2] | Potency [3] | Potency [4] | Potency [5] | Potency [6] | Potency [7] | Potency [8] | Potency [9] | Potency [10] | Potency [11] | Potency [12] | Potency [13] | Potency [14] | Potency [15] | Potency [16] | Potency [17] | Potency [18] | activity, negative = cell killing [19, 20] -13.9% | activity, negative = cell killing [19, 21] -13.5% | activity, negative = cell killing [19, 22] -14.6% | activity, negative = cell killing [19, 23] -22.7%

CCn1cc(C(=O)O)c(=O)c2cnc(N3CCCC3)nc21
inactive: activity change, negative = cytotoxicity [1] 5.05% [at 9.22 µM] | activity change, negative = cytotoxicity [2] -5.4% [at 9.22 µM] | activity change, negative = cytotoxicity [3] 1.32% [at 9.22 µM] | activity change, negative = cytotoxicity [4] 14.9% [at 9.22 µM] | activity change, negative = cytotoxicity [5] 12.1% [at 9.22 µM] | activity change, negative = cytotoxicity [6] 0.34% [at 9.22 µM] | activity change, negative = cytotoxicity [7] -2.2% [at 11.6 µM] | activity change, negative = cytotoxicity [8] -1.93% [at 11.6 µM] | activity change, negative = cytotoxicity [9] 15.2% [at 11.6 µM] | activity change, negative = cytotoxicity [10] 0.873% [at 11.6 µM] | activity change, negative = cytotoxicity [11] -17.6% [at 11.6 µM] | activity change, negative = cytotoxicity [12] 1.62% [at 11.6 µM] | activity change, negative = cytotoxicity [13] -0.757% [at 11.6 µM] | activity change, negative = cytotoxicity [14] -1.88% [at 11.6 µM] | activity change, negative = cytotoxicity [15] 3.4% [at 11.6 µM] | activity change, negative = cytotoxicity [16] 27% [at 11.6 µM] | activity change, negative = cytotoxicity [17] 5.91% [at 11.6 µM] | activity change, negative = cytotoxicity [18] 5.36% [at 11.6 µM] | activity, negative = cell killing ([19]; at 20 µM (top of the series), tumour line C) -8.14% | activity, negative = cell killing ([19]; at 21.2 µM (top of the series), tumour line B) -5.2% | activity, negative = cell killing ([19]; at 21.2 µM (top of the series), tumour line D) -3.67% | activity, negative = cell killing ([19]; at 21.3 µM (top of the series), tumour line A) -24.5%

CCCCC1=NC2(CCCC2)C(=O)N1Cc1ccc(-c2ccccc2-c2nn[nH]n2)cc1
inactive: Potency [1] | Potency [2] | Potency [3] | Potency [4] | Potency [5] | Potency [6] | Potency [7] | Potency [8] | Potency [9] | Potency [10] | Potency [11] | Potency [12] | Potency [13] | Potency [14] | Potency [15] | Potency [17] | Potency [18] | activity, negative = cell killing [19, 20] -9.67% | activity, negative = cell killing [19, 21] -0.133% | activity, negative = cell killing [19, 22] -12.9% | activity, negative = cell killing [19, 23] 8.98%

CC(C)(C)NC(=O)[C@@H]1CN(Cc2cccnc2)CCN1C[C@@H](O)C[C@@H](Cc1ccccc1)C(=O)N[C@H]1c2ccccc2C[C@H]1O
inactive: Potency [1] | Potency [2] | Potency [3] | Potency [4] | Potency [5] | Potency [6] | Potency [7] | Potency [8] | Potency [9] | Potency [10] | Potency [11] | Potency [12] | Potency [13] | Potency [14] | Potency [15] | Potency [17] | Potency [18]

CC[N+](CC)(CCNC(=O)C(=O)NCC[N+](CC)(CC)Cc1ccccc1Cl)Cc1ccccc1Cl
inactive: Potency [1] | Potency [2] | Potency [3] | Potency [4] | Potency [5] | Potency [6] | Potency [7] | Potency [8] | Potency [9] | Potency [10] | Potency [11] | Potency [12] | Potency [13] | Potency [14] | Potency [15] | Potency [16] | Potency [17] | Potency [18] | activity, negative = cell killing [19, 20] -6.34% | activity, negative = cell killing [19, 21] -19.6% | activity, negative = cell killing [19, 22] -23.4% | activity, negative = cell killing [19, 23] 15.3%
